Among the data in ChEMBL document CHEMBL2218924, “A broad activity screen in support of a chemogenomic map for kinase signalling research and drug discovery” (Biochem J, 2013) are residual activity values, retold here.

Assay [1] deals with T1, Serine/threonine-protein kinase TBK1 (Homo sapiens) (UniProt Q9UHD2).
T1 sequence (whole entry): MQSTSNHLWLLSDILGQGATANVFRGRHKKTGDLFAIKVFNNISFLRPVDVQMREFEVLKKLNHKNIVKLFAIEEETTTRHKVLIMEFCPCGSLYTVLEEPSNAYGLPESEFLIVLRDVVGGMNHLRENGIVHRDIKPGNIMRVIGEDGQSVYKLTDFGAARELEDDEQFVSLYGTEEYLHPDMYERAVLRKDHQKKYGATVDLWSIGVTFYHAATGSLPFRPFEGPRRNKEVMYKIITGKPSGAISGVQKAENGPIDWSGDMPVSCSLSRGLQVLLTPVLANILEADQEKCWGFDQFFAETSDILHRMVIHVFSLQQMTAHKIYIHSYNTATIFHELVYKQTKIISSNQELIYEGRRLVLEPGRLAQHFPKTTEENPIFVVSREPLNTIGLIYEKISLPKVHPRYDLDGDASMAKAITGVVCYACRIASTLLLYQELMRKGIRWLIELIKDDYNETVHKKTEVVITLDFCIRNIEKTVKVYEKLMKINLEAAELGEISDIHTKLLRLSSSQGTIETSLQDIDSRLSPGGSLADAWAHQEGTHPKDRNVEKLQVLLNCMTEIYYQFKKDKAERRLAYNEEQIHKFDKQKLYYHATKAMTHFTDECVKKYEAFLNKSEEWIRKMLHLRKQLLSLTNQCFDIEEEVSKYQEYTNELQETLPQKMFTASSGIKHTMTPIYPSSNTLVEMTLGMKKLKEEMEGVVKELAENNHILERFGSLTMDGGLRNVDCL
The settings on record: at 10 µM.

Assay [2] addresses T2, TGF-beta receptor type-1 (Homo sapiens) (UniProt P36897).
T2 sequence (whole entry): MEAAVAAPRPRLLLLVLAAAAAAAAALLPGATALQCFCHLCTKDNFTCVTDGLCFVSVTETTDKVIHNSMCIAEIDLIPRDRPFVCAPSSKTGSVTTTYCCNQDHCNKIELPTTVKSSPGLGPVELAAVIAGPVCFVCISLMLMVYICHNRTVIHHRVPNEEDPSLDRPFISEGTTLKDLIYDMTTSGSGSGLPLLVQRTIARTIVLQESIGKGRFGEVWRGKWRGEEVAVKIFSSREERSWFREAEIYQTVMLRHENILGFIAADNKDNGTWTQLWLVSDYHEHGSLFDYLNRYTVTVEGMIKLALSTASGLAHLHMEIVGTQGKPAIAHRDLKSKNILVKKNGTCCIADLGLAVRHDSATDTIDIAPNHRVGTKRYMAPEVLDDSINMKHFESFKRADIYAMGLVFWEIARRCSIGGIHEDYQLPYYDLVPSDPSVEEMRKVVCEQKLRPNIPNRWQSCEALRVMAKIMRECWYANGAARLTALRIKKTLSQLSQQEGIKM
The settings on record: at 1 µM.

The target of assay [3] is T2, TGF-beta receptor type-1 (Homo sapiens). The settings on record: at 10 µM.
Assay [4] deals with Insulin-like growth factor 1 receptor (Homo sapiens) (UniProt P08069). To be noted: at 1 µM.
The target is the same in assay [5]. To be noted: at 10 µM.
Assay [6] concerns the target T3, Inhibitor of nuclear factor kappa-B kinase subunit alpha (Homo sapiens) (UniProt O15111).
T3 sequence (whole entry): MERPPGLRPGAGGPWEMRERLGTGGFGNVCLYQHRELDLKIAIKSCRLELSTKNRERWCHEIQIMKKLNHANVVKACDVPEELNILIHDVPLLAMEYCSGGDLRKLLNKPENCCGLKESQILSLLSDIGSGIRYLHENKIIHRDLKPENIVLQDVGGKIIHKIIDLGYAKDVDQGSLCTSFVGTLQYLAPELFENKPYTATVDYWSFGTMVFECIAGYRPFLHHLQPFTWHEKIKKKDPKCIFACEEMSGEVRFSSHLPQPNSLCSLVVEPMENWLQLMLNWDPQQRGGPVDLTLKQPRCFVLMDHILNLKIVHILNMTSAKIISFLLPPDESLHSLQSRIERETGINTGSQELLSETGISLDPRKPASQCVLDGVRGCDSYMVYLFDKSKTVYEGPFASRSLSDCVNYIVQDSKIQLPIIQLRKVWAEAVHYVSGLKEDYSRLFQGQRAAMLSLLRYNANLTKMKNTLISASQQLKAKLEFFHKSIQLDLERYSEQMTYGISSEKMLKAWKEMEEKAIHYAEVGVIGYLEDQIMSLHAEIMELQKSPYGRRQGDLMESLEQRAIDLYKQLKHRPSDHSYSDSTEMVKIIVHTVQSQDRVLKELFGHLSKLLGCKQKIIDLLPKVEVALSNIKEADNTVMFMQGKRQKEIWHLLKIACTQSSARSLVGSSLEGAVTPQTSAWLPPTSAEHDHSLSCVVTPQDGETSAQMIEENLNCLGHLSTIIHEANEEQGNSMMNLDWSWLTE
To be noted: at 1 µM.

Assay [7] has as its target T3, Inhibitor of nuclear factor kappa-B kinase subunit alpha (Homo sapiens). The settings on record: at 10 µM.
Assay [8] deals with T4, Inhibitor of nuclear factor kappa-B kinase subunit beta (Homo sapiens) (UniProt O14920).
T4 sequence (whole entry): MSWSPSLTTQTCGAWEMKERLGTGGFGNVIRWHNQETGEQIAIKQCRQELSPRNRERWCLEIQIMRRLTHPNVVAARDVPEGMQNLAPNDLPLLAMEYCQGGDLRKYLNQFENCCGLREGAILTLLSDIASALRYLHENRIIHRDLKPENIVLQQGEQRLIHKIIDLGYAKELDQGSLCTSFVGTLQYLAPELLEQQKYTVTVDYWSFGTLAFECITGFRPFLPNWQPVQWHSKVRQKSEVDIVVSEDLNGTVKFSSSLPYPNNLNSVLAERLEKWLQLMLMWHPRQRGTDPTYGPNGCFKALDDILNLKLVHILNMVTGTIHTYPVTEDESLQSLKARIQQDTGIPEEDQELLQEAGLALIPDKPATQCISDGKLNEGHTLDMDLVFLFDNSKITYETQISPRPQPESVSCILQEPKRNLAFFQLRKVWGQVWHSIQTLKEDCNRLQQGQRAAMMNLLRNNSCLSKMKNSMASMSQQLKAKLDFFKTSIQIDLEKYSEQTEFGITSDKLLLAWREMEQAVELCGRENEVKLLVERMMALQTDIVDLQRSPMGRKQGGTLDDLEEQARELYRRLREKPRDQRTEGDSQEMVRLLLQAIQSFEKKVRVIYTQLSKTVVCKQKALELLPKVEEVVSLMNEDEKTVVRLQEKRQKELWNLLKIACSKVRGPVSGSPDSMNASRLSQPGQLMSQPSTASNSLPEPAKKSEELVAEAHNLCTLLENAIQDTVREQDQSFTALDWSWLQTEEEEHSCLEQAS
To be noted: at 1 µM.

The target in assay [9] is T4, Inhibitor of nuclear factor kappa-B kinase subunit beta (Homo sapiens). The settings on record: at 10 µM.
The target in assay [10] is Insulin receptor (Homo sapiens) (UniProt P06213). To be noted: at 1 µM.
Chain of Insulin receptor (Homo sapiens) (P06213 28-758 limits assumed): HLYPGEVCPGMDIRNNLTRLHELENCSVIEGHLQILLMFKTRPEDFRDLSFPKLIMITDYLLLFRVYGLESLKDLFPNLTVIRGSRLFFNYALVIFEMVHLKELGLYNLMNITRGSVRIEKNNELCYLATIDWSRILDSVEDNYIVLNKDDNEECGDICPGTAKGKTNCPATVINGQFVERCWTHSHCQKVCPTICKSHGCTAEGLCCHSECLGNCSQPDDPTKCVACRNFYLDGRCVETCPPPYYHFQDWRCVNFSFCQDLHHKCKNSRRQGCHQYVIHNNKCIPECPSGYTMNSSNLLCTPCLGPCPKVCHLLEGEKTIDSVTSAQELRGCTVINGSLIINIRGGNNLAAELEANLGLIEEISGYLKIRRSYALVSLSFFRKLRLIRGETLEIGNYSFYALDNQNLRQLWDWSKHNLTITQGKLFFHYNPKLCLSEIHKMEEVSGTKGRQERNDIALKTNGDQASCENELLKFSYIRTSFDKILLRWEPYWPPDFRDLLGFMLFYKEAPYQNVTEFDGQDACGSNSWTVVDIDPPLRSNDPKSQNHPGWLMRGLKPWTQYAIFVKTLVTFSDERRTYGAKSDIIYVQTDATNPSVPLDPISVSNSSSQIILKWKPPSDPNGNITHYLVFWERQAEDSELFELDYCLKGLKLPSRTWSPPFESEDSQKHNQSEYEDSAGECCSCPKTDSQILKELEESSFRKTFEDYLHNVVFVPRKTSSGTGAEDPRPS
Chain of Insulin receptor (Homo sapiens) (P06213 763-1382 limits assumed): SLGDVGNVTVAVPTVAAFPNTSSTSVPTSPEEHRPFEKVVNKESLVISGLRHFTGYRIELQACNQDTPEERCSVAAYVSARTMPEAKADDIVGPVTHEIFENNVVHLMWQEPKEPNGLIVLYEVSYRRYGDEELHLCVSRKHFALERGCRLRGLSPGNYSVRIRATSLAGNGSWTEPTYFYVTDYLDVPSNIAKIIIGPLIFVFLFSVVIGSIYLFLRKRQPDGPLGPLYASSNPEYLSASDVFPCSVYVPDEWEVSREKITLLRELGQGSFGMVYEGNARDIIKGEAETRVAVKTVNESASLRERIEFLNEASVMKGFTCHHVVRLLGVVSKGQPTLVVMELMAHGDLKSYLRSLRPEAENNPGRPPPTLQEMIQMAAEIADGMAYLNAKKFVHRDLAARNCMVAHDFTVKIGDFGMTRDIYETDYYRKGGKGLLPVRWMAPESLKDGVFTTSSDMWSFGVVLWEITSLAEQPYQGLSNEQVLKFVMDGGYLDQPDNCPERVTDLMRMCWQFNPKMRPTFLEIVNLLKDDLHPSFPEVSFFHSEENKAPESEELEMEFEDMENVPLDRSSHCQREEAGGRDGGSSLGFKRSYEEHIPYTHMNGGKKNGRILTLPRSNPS

Chain of Insulin-like growth factor 1 receptor (Homo sapiens) (P08069 31-736 limits assumed): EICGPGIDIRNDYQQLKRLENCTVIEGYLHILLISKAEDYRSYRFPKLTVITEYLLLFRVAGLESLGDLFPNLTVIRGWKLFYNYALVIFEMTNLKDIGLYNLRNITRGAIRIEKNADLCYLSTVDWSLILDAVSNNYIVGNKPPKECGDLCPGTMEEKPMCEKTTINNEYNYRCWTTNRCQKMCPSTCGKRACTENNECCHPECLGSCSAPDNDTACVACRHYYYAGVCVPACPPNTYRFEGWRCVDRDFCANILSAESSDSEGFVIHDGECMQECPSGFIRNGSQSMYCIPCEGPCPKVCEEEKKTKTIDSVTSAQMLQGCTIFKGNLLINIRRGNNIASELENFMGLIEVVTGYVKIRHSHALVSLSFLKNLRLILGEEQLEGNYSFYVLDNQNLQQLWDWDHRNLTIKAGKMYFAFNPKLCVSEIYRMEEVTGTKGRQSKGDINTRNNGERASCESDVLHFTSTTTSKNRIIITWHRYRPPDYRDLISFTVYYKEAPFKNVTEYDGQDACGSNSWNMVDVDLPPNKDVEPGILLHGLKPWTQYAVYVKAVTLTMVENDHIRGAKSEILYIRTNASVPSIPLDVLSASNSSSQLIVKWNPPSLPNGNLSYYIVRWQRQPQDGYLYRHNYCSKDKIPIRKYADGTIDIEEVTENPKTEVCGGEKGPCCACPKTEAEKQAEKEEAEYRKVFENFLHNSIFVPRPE
Chain of Insulin-like growth factor 1 receptor (Homo sapiens) (P08069 741-1367 limits assumed): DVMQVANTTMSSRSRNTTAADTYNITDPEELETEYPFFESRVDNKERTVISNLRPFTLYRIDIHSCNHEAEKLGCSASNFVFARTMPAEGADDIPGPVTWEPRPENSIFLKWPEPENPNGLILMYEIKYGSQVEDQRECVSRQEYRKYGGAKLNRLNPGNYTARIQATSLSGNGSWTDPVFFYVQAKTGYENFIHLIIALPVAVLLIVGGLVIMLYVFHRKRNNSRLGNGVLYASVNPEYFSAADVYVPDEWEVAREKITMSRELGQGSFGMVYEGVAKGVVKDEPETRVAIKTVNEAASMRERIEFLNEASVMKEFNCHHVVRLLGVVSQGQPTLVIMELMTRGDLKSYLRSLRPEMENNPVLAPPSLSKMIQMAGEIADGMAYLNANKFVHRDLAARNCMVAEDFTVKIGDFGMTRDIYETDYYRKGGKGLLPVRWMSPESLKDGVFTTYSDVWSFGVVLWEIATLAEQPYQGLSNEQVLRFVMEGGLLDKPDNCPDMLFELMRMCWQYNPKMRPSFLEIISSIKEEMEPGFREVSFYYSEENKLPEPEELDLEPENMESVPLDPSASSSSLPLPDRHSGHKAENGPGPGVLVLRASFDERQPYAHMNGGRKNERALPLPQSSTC

For orientation: residual activity means the signal under treatment as a percentage of the control signal. As to `Cc1ccc(NC2=CC(=O)c3sc(C)nc3C2=O)cc1`, the residual activity was determined as 74% in [1]; 90% in [2]; 83% in assay [3]; 95% in assay [4]; 92% in [5]; 107% in [6]. The residual activity in assay [7] was 103%; in [8] it was 106%; in [9] it was 98%; in assay [10] it was 95%.
